Assay outcomes from PubChem BioAssay.
Pol kappa inh = qHTS for Inhibitors of Polymerase Kappa. DNA polymerase kappa (Homo sapiens), Q9UBT6. purified Pol kappa, fluorescent DNA synthesis assay, 10 min. Potency, µM (series often up to 107 µM), actives largely listed as inhibitors. 400,000 compounds, 0.53% hits. AID 588579, 2011
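Readout: fluorescence, taken kinetically at 0 and 10 min. Conditions: 10 nM Pol kappa, 15 min RT compound preincubation, 50 nM substrate final. Controls: enzyme-free buffer wells.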
POLB inh = qHTS Assay for Inhibitors of DNA Polymerase Beta; P06746; AID 485314, 2010; Pol beta primer extension/strand displacement, fluorescence kinetic; 340,000 compounds, 1.3% hits; Potency, µM (titrated, usually from 114 µM), hits mostly inhibitors
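Curves were derived by four-parameter Hill fits of normalized qHTS data. The kinetic fluorescent primer-extension read was taken at 0 and 10 min after 50 nM substrate, following a 15 min room-temperature preincubation of 10 nM enzyme with compounds.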
WRN helicase inh = qHTS for Inhibitors of WRN Helicase | Bifunctional 3'-5' exonuclease/ATP-dependent helicase WRN (Homo sapiens), Q14191 | WRN helicase unwinding, fluorescent forked duplex, kinetic | Potency, µM (highest dose often 114 µM), most hits filed as inhibitors | 360,000 compounds, 0.46% hits | AID 651768, 2012; note: nearly all actives have a fitted effect of over 55% in size
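WRN at 20 nM final preincubated with compound 15 min at room temperature; reaction started with 100 nM fluorophore/quencher forked duplex oligonucleotide and 2 mM ATP final. Unwinding followed kinetically by red fluorescence (ex 525, em 598 nm).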
POLH inh = qHTS for Inhibitors of Polymerase Eta | recombinant Pol eta, fluorescent DNA replication assay | Potency, µM (top dose mostly 114 µM), actives largely listed as inhibitors | 390,000 compounds, 1.2% hits
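Fluorescent replication assay: 50 nM final substrate added after a 15 min room-temperature compound preincubation with 10 nM enzyme. Signal taken at 0 min and again at 10 min.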
POLI inh = qHTS for Inhibitors of Polymerase Iota | DNA polymerase iota (Homo sapiens), Q9UNA4 | Pol iota fluorescent replication assay, 10 min | 390,000 compounds, 1% hits | Potency, µM (top dose mostly 115 µM), actives largely listed as inhibitors
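Pol iota at 10 nM preincubated 15 min with compounds at room temperature; reaction started with fluorescent substrate, 50 nM final. Fluorescence read kinetically at 0 and 10 min; buffer-only wells as negative control.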
PGK validate = qHTS for inhibitors of Phosphogylcerate Kinase: Hit Validation Screen; shares compounds with Pol kappa inh; 500 compounds, 79% hits; TbPGK coupled GAPDH assay, Kinase-Glo luminescence; Potency, µM (highest dose often 57.5 µM), most hits filed as inhibitors; note: nearly all actives have a fitted effect of over 65% in size
Pol iota confirm = qHTS for Inhibitors of Polymerase Iota: Confirmatory Assay for Cherry-picked Compounds; shares compounds with Pol kappa inh; Pol iota primer extension, TAMRA/BHQ fluorescence; Potency, µM, hits mostly inhibitors; 1,500 compounds, 77% hits
Hits are given with their value; . = inactive; ? = inconclusive; / = not tested or not shown; [ ] = remark or other dose. In the library only some 2.3% were active in any assay of this set; here they are far more common. Calls come from the whole dose curve; as a rule, active = well fitted curve in the direction sought with a large enough effect; inconclusive = small, poorly fitted or top-dose-only effect, or another doubt; inactive = no such curve, though single readings can be large; an effect the other way counts as inactive or inconclusive.

SMILES	Pol kappa inh	POLB inh	WRN helicase inh	POLH inh	POLI inh	PGK validate	others
Cc1ccsc1/C=N/Nc1nc(=O)[nH]nc1C	.	.	.	.	.	18.3µM
CCOc1ccc(C(=O)Nc2cc(C)ccn2)cc1	.	.	?	.	.	16µM
CCN(CC)CCC(=O)Nc1cccc2c1C(=O)c1ccccc1C2=O	.	20µM	?	.	16µM	/	Pol iota confirm=?
O=C(CSc1nnc2scc(-c3ccccc3)n12)Nc1nsc(-c2ccccc2)n1	.	?	?	?	?	/	Pol iota confirm=37.7
CCCCn1c(NC(C)=O)c(C#N)c2nc3ccccc3nc21	.	.	.	.	?	/
Cc1ccc(-c2nc3n(n2)Cc2ccccc2-3)cc1	.	?	?	.	?	/
O=C(Nc1ccc(N2CCC(c3ccccc3)C2)c(C(=O)O)c1)c1ccc(Cl)cc1 (centres undefined)	.	.	/	.	.	/
COc1ccc(C(=O)NNC(=O)c2ccccn2)cc1	.	.	.	.	.	5.2µM
C=C(C)C(=O)OCCCCCCOc1ccc(C(=O)O)cc1	25.1µM	70.8µM	.	35.5µM	14.1µM	9.19µM
Cc1ccnc2c(Cl)cccc12	.	/	/	/	.	/
Cn1c(SCC(=O)c2ccc3c(c2)Cc2ccccc2-3)nnc1-c1ccccc1	.	?	?	8.91µM	?	/	Pol iota confirm=42.3
CCN(N=O)c1ccc(/C=C2\C=Cc3ccccc32)cc1	.	/	/	/	.	/
CC(=O)Nc1ccc(NC(=O)c2cc(S(=O)(=O)N3CCCCC3)ccc2C)cc1	.	/	.	.	?	/
Cc1nc(N2CCN(C(=O)c3ccco3)CC2)c(C#N)c2c1CCCC2	.	.	.	.	.	/
COC(=O)c1nn(-c2ccc3c(c2)CCN3C(C)=O)cc1O	.	.	.	.	.	20.6µM
O=C(Nc1cccc(C(=O)O)c1)/C(=C/c1ccc([N+](=O)[O-])cc1)NC(=O)c1ccccc1	.	.	.	.	.	/
NC(=O)c1c(NC(=O)C2CC=CCC2C(=O)O)sc2c1CCCCC2 (centres undefined)	.	20µM	.	56µM	.	13µM
CCOc1cc(/C=N/NC(=O)c2nnn(-c3nonc3N)c2C)ccc1OCc1ccc(C)cc1	/	/	.[11.6 µM]	10µM	/	/	Pol iota confirm=24
COc1ccc(N(Cc2cccs2)C(=O)c2ccccc2C)cc1	.	.	/	.	.	/
Cc1cc(C)nc(NS(=O)(=O)c2ccc(NC(=O)c3nn(-c4ccccc4)ccc3=O)cc2)n1	.	.	.	.	.	/
Cc1c(C(=O)NCCc2ccc(Cl)cc2)cccc1-n1cnc2cccnc21	.	.	/	.	.	/
O=C(Nc1ccc(Cc2ccc(NC(=O)Nc3cccnc3)cc2)cc1)Nc1cccnc1	/	/	.[11.6 µM]	44.7µM	/	/	Pol iota confirm=?
Cc1ccc(NC(=S)N2CCN(CCN3C(=O)c4cccc5cccc(c45)C3=O)CC2)cc1	.	.	.	?	.	.
O=c1nc2c(O)cccn2c2c1c(=O)[nH]c1ccccc12	?	?	?	?	?	/	Pol iota confirm=42.3
O=C(NNC(=O)c1cc2cc3ccccc3nc2s1)c1cccc(Cl)c1	79µM	1.4µM	?	?	?	/	Pol iota confirm=?
SMILES	Pol kappa inh	POLB inh	WRN helicase inh	POLH inh	POLI inh	PGK validate	others
O=C(N/N=C/c1cccnc1)c1cc(O)c(O)c(O)c1	?	?	?	.	?	/	Pol iota confirm=23.8
O=C(CNc1ccc2ccccc2c1)N/N=C/C=C/c1cccc([N+](=O)[O-])c1	.	?	.[11.6 µM]	16µM	?	/	Pol iota confirm=75
COc1ccc(N=C2SC(C(N)=O)CC(=O)N2Cc2ccc3c(c2)OCO3)cc1 (centres undefined)	89.1µM	?	.	28.2µM	39.8µM	.
COc1cccc(OCCOc2ccc(/C=C3\C(=N)N4N=C(S(C)(=O)=O)SC4=NC3=O)cc2OC)c1	.	.	.	.	?	/
O=c1ccc2ccccc2[nH]1	.	/	/	/	/	/
CC(C)c1nn2c(=O)cc(COC(=O)c3ccccc3Cl)nc2s1	.	.	/	.	.	/
CCC1CCc2c(sc(NC(=O)C3CC=CCC3C(=O)O)c2C#N)C1 (centres undefined)	.	79µM	.	?	.	?
C[C@@H]1NC(=O)c2cc([N+](=O)[O-])cc(I)c2OCC[C@@H](C(N)=O)NC(=O)[C@H](CCC(=O)O)NC1=O	/	.	/	/	/	/
Cc1csc2c(=O)sc(NC(=O)c3cccs3)nc12	.	?	?	?	?	25.9µM
CCCOc1ccc(CNC(=O)Cc2cccs2)cc1	.	?	.	.	.	/
COc1ccc2c(CNCCc3ccccc3OC)c(C(=O)O)n(Cc3ccc(F)cc3Cl)c2c1	.	.	/	.	?	/
O=S(=O)(c1ccc2nc(Nc3ccc(Br)cc3F)ccc2c1)N1CCCCC1	.	.	/	.	.	/
Cc1ccc(-n2nc3c(N4CCCC(C(=O)NCc5ccccc5C)C4)nnc(C)c3c2C)cc1 (centres undefined)	.	?	/	?	.	/
O=C1C2CCCCN2C(=O)N1CCCCN1CCN(c2cccc(Cl)c2)CC1 (centres undefined)	.	.	.	.	.	/
COc1ccc(N(C(=O)c2ccc(C)cc2)S(=O)(=O)c2ccc(Cl)cc2)cc1	.	?	/	.	.	/
Cc1occc1C(=O)O/N=C(\N)c1ccccc1	.	.	.	.	.	18.3µM
Cc1ccc(NC(=O)c2sccc2C)nc1	.	.	.	.	.	13µM
COc1ccc(C(=O)O/N=C(\N)c2ccccn2)cc1	.	.	.	.	.	5.2µM
CC1(OC(=O)CCc2ccccc2)C(=O)C=C2C=C(c3ccc(C#N)cc3)N(c3ccccc3)C=C2C1=O (centres undefined)	.	.	.	.	.	/
O=Nc1ccc(/C=C/c2ccnc3ccccc23)cc1	.	/	/	/	.	/
CCOC(=O)c1cc(-c2ccccc2)n(CC(=O)NCc2ccccc2OC)c1C	.	.	/	.	.	/
Cc1ccc(-c2cc(C(=O)N/N=C/c3c(C)nn(C)c3C)c3ccccc3n2)cc1C	.	?	.	?	22.4µM	/	Pol iota confirm=?
O=C(CCCN1C(=O)C(=Cc2ccc3c(c2)OCO3)SC1=S)Nc1ccc(C(=O)O)c(O)c1	/	/	.	/	/	/
O=C(CCC(=O)c1cccs1)NCCc1ccc(F)cc1	.	/	.	.	.	/
O=c1c2ccccc2cnn1-c1nc2ccccc2[nH]1	.	.	.	.	.	5.8µM
